Measured values published in PubChem BioAssay (Tox21).
Results filed as inconclusive are left out. Where a call stands in place of a potency, no number is given. Calls of active or inactive are those of the source. Unless noted, calls come from the whole dose curve; as a rule, active = well fitted curve in the direction sought with a large enough effect in the repeat runs; inconclusive = weak or mixed curves; inactive = no such curve, though single readings can be large; an effect the other way counts as inactive or inconclusive.

What was measured:
[1] = qHTS assay to identify small molecule antagonists of the thyroid receptor (TR) signaling pathway (AID 743065); note: nearly all actives have a fitted effect of over 55% in size; note: potency is the fitted concentration of half-maximal effect
Procedure, shortened: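 GH3.TRE-Luc rat pituitary cells (two TREs driving luciferase) were dosed with compound, then stimulated with 1 nM T3 (final) for 23.5 h at 37 C. ONE-Glo luminescence was the read-out, with CellTiter-Fluor fluorescence as the cytotoxicity counter-screen.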

[2] = tested on: thyroid hormone receptor (rat, GH3 cells); experiment: qHTS assay to identify small molecule agonists of the thyroid receptor (TR) signaling pathway (AID 743066; calls by dose curve)
[3] = target: Estrogen receptor (Homo sapiens) (UniProt P03372); experiment: qHTS assay to identify small molecule antagonists of the estrogen receptor alpha (ER-alpha) signaling pathway (AID 743069; active = well fitted curve in the direction sought with a large enough effect in the signal ratio in the repeat runs, not every such curve was filed as active; the % refers to the signal ratio)
Chain of Estrogen receptor (Homo sapiens) (P03372 whole entry, looked up): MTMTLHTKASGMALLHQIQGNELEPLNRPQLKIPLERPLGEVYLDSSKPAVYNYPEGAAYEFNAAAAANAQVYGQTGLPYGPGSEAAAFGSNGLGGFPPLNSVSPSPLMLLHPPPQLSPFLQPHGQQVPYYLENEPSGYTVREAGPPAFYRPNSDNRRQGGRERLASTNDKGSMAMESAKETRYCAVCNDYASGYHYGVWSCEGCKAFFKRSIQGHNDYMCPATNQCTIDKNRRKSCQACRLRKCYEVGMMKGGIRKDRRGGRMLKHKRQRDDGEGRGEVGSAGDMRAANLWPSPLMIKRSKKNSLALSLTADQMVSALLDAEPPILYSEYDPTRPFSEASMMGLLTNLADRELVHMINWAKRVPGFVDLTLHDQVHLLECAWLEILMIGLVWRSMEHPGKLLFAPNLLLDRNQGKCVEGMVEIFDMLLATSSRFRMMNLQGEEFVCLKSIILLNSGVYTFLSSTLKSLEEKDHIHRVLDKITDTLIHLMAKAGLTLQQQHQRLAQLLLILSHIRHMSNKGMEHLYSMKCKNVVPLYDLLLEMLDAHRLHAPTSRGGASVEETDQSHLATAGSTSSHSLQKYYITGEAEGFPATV
Procedure, shortened: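 In this cell-based reporter format, GripTite HEK293 cells harbouring ER-alpha-UAS-bla were grown overnight with 2% charcoal-stripped FBS, dosed with DMSO-dissolved compounds, then challenged with 17beta-estradiol. After 18 hr at 37C, beta-lactamase activity was detected by FRET fluorescence.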

[4] = qHTS assay to identify small molecule antagonists of the estrogen receptor alpha (ER-alpha) signaling pathway - cell viability counter screen (AID 743074; calls by dose curve; note: nearly all actives have a fitted effect of over 45% in size)
[5] = target: Estrogen receptor (Homo sapiens) (UniProt P03372); experiment: qHTS assay to identify small molecule agonists of the estrogen receptor alpha (ER-alpha) signaling pathway (AID 743075; calls by dose curve)
[6] = target: Estrogen receptor (Homo sapiens) (UniProt P03372); experiment: qHTS assay to identify small molecule agonists of the estrogen receptor alpha (ER-alpha) signaling pathway using the BG1 cell line (AID 743079); settings: BG1Luc4E2 cells, ERE-luciferase agonist, 22 h; activation: at 70.3 µM (top of the series); note: nearly all actives have a fitted effect of over 20% in size
[7] = qHTS assay to identify small molecule antagonists of the estrogen receptor alpha (ER-alpha) signaling pathway using the BG1 cell line (AID 743080; calls by dose curve;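 note: BG1 cells stimulated with 17beta-estradiol alongside compound; nearly all actives have a fitted effect of over 25% in size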)
Procedure, shortened: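 BG1Luc4E2, endogenous ER-alpha, 4xERE-luc; 5 d charcoal-stripped FBS, phenol red free; 24 h plating; cpd + 17beta-estradiol 21.5 h, 37 C/5% CO2; CellTiter-Fluor viability 30 min, then ONE-Glo luciferase 30 min RT.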

Aromatase (Homo sapiens) = Aromatase (Homo sapiens) (UniProt P11511); experiment: qHTS assay to identify aromatase inhibitors (AID 743083); note: nearly all actives have a fitted effect of over 55% in size
Chain of Aromatase (Homo sapiens) (P11511 whole entry, looked up): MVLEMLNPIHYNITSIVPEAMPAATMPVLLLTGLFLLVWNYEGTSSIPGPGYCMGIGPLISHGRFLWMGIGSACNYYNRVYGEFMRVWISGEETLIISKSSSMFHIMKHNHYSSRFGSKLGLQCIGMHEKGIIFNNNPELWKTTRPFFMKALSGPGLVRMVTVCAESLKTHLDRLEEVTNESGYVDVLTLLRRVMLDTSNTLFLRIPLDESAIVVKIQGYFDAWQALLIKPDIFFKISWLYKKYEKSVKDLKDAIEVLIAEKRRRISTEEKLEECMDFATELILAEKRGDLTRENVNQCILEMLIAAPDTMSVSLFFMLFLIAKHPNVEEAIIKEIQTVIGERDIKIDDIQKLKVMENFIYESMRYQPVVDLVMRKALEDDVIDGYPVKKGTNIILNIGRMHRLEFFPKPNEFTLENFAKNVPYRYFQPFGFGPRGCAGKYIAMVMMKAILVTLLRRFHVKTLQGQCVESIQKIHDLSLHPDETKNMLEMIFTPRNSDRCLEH

[8] = qHTS assay to identify aromatase inhibitors - cell viability counter screen (AID 743084);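 note: cells stimulated with testosterone during compound exposure; nearly all actives have a fitted effect of over 55% in size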
[9] = target: Aryl hydrocarbon receptor (Homo sapiens) (UniProt P35869); experiment: qHTS assay to identify small molecule that activate the aryl hydrocarbon receptor (AhR) signaling pathway (AID 743085);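 note: HG2L7.5c1 human HepG2 liver cells with stably integrated DRE-driven firefly reporter; nearly all actives have a fitted effect of over 15% in size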
Chain of Aryl hydrocarbon receptor (Homo sapiens) (P35869 whole entry, looked up): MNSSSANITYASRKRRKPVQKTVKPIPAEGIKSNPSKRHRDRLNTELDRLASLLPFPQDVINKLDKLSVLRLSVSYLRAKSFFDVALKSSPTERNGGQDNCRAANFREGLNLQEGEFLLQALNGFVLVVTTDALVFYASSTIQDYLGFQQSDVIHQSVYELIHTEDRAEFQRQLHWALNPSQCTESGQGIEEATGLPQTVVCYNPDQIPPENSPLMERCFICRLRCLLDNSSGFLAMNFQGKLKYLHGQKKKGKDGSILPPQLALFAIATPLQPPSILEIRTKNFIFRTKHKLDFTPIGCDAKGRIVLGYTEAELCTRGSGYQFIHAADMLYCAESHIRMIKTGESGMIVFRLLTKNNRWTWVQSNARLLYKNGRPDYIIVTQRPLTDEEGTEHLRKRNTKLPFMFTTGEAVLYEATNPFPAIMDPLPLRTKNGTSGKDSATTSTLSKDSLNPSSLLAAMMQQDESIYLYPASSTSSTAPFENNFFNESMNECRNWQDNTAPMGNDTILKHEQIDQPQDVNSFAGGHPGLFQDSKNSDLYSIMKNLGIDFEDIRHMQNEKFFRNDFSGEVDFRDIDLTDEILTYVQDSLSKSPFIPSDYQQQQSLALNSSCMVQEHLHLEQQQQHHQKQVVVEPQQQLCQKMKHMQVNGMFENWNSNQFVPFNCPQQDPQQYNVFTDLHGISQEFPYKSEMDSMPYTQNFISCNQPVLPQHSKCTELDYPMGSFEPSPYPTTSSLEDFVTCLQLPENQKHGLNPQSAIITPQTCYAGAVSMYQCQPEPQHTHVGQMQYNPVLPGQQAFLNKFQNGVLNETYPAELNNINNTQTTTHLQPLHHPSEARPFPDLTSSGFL
Procedure, shortened: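 Luminescence read-out: ONE-Glo reagent, 30 min at room temperature, in HG2L7.5c1 HepG2 reporter cells treated 24 h at 37C. Viability was measured beforehand by CellTiter-Fluor fluorescence after 30 min at 37C.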

[10] = qHTS assay to identify small molecule that activate the aryl hydrocarbon receptor (AhR) signaling pathway - cell viability counter screen (AID 743086);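 note: HepG2 liver cells carrying the AhR DRE luciferase reporter; nearly all actives have a fitted effect of over 45% in size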
Procedure, shortened: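 HepG2-AhR-luc (HG2L7.5c1) cells, 4000/well, treated 24 h at 37 C with compound; viability measured as CellTiter-Fluor fluorescence after 30 min in the same wells as the luciferase read.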

[11] = target: Peroxisome proliferator-activated receptor gamma (Homo sapiens) (UniProt P37231); experiment: qHTS assay to identify small molecule agonists of the peroxisome proliferator-activated receptor gamma (PPARg) signaling pathway (AID 743094; active = well fitted activation curve with a large enough effect in the signal ratio in the repeat runs, not every such curve was filed as active; the % refers to the signal ratio)
Chain of Peroxisome proliferator-activated receptor gamma (Homo sapiens) (P37231 whole entry, looked up): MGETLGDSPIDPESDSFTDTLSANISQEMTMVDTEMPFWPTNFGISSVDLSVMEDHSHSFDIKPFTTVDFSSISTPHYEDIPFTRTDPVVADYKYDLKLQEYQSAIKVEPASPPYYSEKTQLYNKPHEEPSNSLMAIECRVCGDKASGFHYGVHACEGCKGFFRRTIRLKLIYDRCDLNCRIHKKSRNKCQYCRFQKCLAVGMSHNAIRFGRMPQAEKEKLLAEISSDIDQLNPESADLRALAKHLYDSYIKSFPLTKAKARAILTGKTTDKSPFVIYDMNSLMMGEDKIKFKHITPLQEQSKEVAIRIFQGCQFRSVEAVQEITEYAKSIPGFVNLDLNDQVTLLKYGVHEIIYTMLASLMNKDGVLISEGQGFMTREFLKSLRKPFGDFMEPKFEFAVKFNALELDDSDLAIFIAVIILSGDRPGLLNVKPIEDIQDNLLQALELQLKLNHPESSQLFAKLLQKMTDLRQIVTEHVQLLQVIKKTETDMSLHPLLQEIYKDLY
Procedure, shortened: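 HEK293H PPARg-bla cells, 5 h settle at 37C/5% CO2; compound (DMSO) 17 h, 37C; B/G FRET substrate 1 h RT; fluorescence intensity read-out. qHTS format.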

[12] = qHTS assay to identify small molecule antagonists of the peroxisome proliferator-activated receptor gamma (PPARg) signaling pathway - cell viability counter screen (AID 743194); note: nearly all actives have a fitted effect of over 55% in size; note: potency is the fitted concentration of half-maximal effect
Procedure, shortened: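 Cytotoxicity counter screen in PPARg-bla HEK293H cells, same wells as reporter assay. Compounds plus 50 nM rosiglitazone (final) for 17 h at 37 C, then viability read by CellTiter-Glo luminescence.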

[13] = qHTS assay for small molecule agonists of the antioxidant response element (ARE) signaling pathway (AID 743202; active = well fitted activation curve with a large enough effect in the signal ratio in the repeat runs, not every such curve was filed as active; the % refers to the signal ratio)
Procedure, shortened: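 HepG2 ARE-bla cells; 16 h treatment at 37 C; FRET-based beta-lactamase fluorescence read after 2 h substrate incubation at room temperature.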

[14] = qHTS assay for small molecule activators of the heat shock response signaling pathway - cell viability counter screen (AID 743209); note: nearly all actives have a fitted effect of over 50% in size; note: potency is the fitted concentration of half-maximal effect
Procedure, shortened: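 HSE-bla HeLa; 1500 cells/well; overnight 37 C, 5% CO2; compound 5 h 37 C; LiveBLAzer B/G substrate 2.5 h RT; CellTiter-Glo 30 min RT; luminescence.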

[15] = qHTS assay to identify small molecule antagonists of the thyroid receptor (TR) signaling pathway - cell viability counter screen (AID 743064); note: nearly all actives have a fitted effect of over 50% in size; note: potency is the fitted concentration of half-maximal effect
Procedure, shortened: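 GH3.TRE-Luc cells, 4 h pre-plating; cpd + T3 1 nM final; 37 °C 23.5 h; CellTiter-Fluor 30 min; fluorescence read.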

[16] = qHTS assay to identify small molecule antagonists of the estrogen receptor alpha (ER-alpha) signaling pathway using the BG1 cell line - cell viability counter screen (AID 743081);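 note: compound given together with 17beta-estradiol as the ER stimulus; nearly all actives have a fitted effect of over 45% in size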
[17] = qHTS assay for small molecule agonists of the antioxidant response element (ARE) signaling pathway - cell viability counter screen (AID 743203; calls by dose curve; note: nearly all actives have a fitted effect of over 55% in size)
Procedure, shortened: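 Luminescence read-out (CellTiter-Glo, 30 min at room temperature) measured cell viability in the same wells as the ARE beta-lactamase reporter. HepG2 ARE-bla cells were treated with compounds for 16 hrs at 37C/5% CO2.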

[18] = qHTS assay for small molecule activators of the heat shock response signaling pathway (AID 743210; active = well fitted activation curve with a large enough effect in the signal ratio in the repeat runs, with a control signal flat, not every such curve was filed as active; the % refers to the signal ratio;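 note: HeLa cells with beta-lactamase reporter driven by heat shock elements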)
Procedure, shortened: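 Following overnight attachment, HSE-bla HeLa cells received test compounds for 5 h at 37 C; beta-lactamase activity was then detected via FRET substrate fluorescence.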

[19] = target: Peroxisome proliferator-activated receptor gamma (Homo sapiens) (UniProt P37231); experiment: qHTS assay to identify small molecule antagonists of the peroxisome proliferator-activated receptor gamma (PPARg) signaling pathway (AID 743191; calls by dose curve; note: nearly all actives have a fitted effect of over 30% in size)
Procedure, shortened: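 GeneBLAzer PPARg UAS-bla HEK293H cells, 5 h post-plating, exposed to compounds 17 h at 37C. LiveBLAzer B/G FRET substrate added for 1 h at room temperature; beta-lactamase reporter read by fluorescence intensity.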

SMILES | Potency [1] | outcome [2] | Potency [3] | Potency [4] | Potency [5] | Potency [6] | Potency [7] | Potency (Aromatase (Homo sapiens)) | Potency [8] | Potency [9] | Potency [10] | Potency [11] | Potency [12] | Potency [13] | Potency [14] | Potency [15] | Potency [16] | Potency [17] | Potency [18] | Potency [19]
CC(CN(C)C)C(C)(O)Cc1ccc(Cl)cc1 (stereo not drawn) | inactive | inactive | inactive | inactive | inactive | inactive | inactive | inactive | inactive | inactive | inactive | inactive | inactive | inactive | inactive | – | – | – | – | –
CCCCCC[C@@H](O)C/C=C\CCCCCCCC(=O)O | – | inactive | – | inactive | – | – | – | inactive | inactive | – | inactive | inactive | – | – | – | inactive | inactive | – | – | –
Cc1ccc(Cl)c(Nc2ccccc2C(=O)O)c1Cl | – | inactive | – | – | inactive | inactive | inactive | inactive | inactive | inactive | inactive | – | inactive | – | – | inactive | inactive | inactive | inactive | –
O=C(O)C[C@H](NC(=O)OCc1ccccc1)C(=O)O | – | – | inactive | inactive | inactive | inactive | inactive | inactive | inactive | – | inactive | inactive | inactive | – | – | inactive | inactive | – | inactive | inactive
CCOC(=O)c1ccc(I)cc1 | inactive | inactive | – | inactive | inactive | inactive | inactive | inactive | inactive | inactive | inactive | inactive | inactive | inactive | inactive | – | inactive | inactive | inactive | inactive
COc1ccccc1N1CCN(CC(O)COc2cccc3ccccc23)CC1 (stereo not drawn) | – | inactive | – | inactive | – | – | – | inactive | inactive | – | inactive | inactive | inactive | – | inactive | 26.6 µM (active) | inactive | inactive | – | –
CCCCCCCCC(CCCCCC)C(=O)O (stereo not drawn) | – | inactive | – | inactive | – | – | – | – | – | inactive | inactive | – | 38.9 µM (active) | inactive | 17.4 µM (active) | inactive | inactive | – | – | –
C[C@@H](CN(C)C)CN1c2ccccc2Sc2ccccc21 | 10.1 µM (active) | inactive | inactive | inactive | inactive | inactive | inactive | inactive | inactive | – | inactive | inactive | – | – | inactive | – | inactive | inactive | inactive | –
